# Article PMC7862700, “An all-to-all approach to the identification of sequence-specific readers for epigenetic DNA modifications on cytosine”
# Columns and labels:
# Test in all cases: DAPPL (digital affinity profiling via proximity ligation, sequencing); 10 mM Tris-HCl pH 7.5, 50 mM NaCl, 1 mM DTT, 4% glycerol, room temperature, 30 min; GST-TFs on glutathione beads, 16-mer random dsDNA library, 0.1% formaldehyde crosslink after washing; high values mean tight binding
# Conditions in all cases: protein: recombinant; tags: N-terminal GST; dsDNA, one strand shown
# [1] = target: T1, FLI1 (Homo sapiens, UniProt Q01543 1-452)
# T1 sequence: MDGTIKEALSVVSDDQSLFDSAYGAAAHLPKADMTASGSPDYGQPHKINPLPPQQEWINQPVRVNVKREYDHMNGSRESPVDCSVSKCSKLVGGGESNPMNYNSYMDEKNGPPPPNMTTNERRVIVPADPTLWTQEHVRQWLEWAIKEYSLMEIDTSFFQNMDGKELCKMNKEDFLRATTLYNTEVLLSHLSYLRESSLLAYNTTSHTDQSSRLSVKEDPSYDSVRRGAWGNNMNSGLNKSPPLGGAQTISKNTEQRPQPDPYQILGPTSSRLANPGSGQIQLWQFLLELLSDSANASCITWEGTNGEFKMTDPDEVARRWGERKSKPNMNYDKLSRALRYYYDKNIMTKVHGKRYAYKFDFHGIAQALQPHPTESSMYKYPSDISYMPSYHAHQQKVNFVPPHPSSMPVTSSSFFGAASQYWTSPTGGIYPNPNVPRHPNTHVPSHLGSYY
# Procedure, shortened: (§1)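 GST fusions of human transcription factors were expressed in yeast and captured with glutathione beads. Once given DNA barcodes and pooled alongside a tag-only sample, they were incubated for 30 min at room temperature with 200 nmole of a random double-stranded 16-mer DNA library in Tris/NaCl/DTT/glycerol buffer, then washed, crosslinked (0.1% formaldehyde), proximity-ligated, PCR-amplified and sequenced on an Illumina NextSeq500. The binding signal of each hexamer is its read frequency for a factor divided by its frequency for the tag-only sample.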
# [2] = target: T2, ELK1 (Homo sapiens, UniProt P19419 1-428)
# T2 sequence: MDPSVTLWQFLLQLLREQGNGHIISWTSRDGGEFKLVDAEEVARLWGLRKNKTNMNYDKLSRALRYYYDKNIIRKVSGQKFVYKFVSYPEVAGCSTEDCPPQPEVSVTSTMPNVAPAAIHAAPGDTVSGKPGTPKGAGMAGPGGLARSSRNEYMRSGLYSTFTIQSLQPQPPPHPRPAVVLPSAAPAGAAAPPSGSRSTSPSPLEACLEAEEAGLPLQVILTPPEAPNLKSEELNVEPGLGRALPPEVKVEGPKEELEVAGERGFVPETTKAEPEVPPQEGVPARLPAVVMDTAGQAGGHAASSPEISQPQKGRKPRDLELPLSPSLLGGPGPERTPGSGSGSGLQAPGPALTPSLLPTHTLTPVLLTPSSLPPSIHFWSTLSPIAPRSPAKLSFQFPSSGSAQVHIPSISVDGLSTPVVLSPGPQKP
# Procedure, shortened: as §1
# [3] = target: T3, GABPA (Homo sapiens, UniProt Q06546 1-454)
# T3 sequence: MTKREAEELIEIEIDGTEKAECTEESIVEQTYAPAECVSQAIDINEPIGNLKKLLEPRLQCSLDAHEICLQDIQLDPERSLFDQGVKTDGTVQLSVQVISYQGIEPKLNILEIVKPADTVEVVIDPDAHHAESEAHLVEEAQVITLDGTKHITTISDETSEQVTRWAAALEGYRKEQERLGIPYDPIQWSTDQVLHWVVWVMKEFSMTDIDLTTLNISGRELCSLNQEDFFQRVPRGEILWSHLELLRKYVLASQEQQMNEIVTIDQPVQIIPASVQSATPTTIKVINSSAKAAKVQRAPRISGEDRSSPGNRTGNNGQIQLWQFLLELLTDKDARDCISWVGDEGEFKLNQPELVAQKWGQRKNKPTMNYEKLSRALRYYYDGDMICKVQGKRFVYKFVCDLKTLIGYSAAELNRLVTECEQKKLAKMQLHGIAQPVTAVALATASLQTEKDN
# Procedure, shortened: as §1
# [4] = target: T4, ERG (Homo sapiens, UniProt P11308 1-479)
# T4 sequence: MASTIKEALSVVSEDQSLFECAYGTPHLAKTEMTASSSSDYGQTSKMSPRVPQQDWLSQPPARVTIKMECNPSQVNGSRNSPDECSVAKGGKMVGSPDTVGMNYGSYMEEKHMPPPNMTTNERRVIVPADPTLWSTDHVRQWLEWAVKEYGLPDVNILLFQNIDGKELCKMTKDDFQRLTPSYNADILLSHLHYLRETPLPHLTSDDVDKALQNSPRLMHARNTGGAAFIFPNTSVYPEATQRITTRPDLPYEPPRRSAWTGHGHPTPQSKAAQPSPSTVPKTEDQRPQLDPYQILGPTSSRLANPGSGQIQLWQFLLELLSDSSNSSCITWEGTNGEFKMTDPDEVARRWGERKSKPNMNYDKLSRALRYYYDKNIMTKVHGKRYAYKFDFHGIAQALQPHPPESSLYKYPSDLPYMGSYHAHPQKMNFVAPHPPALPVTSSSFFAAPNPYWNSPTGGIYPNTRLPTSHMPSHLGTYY
# Procedure, shortened: as §1
# [5] = target: ELF1 (Homo sapiens, UniProt P32519 1-619)
# ELF1, sequence (P32519 whole entry): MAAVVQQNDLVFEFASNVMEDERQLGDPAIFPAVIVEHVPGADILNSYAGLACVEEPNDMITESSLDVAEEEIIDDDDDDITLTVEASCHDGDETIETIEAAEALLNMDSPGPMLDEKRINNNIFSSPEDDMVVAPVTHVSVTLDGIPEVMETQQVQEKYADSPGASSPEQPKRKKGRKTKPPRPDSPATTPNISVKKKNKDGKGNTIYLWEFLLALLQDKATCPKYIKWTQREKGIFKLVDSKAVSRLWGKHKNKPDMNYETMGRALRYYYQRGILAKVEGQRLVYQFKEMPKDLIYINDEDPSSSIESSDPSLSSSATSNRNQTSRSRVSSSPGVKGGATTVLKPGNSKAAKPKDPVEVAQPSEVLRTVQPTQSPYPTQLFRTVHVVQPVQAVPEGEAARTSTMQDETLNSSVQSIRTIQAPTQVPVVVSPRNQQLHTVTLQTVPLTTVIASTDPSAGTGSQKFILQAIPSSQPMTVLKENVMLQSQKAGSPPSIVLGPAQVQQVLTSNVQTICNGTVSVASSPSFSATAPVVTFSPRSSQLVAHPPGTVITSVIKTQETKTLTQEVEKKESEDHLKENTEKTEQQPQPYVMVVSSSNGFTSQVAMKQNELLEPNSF
# Procedure, shortened: as §1
# [6] = target: T5, EHF (Homo sapiens, UniProt Q9NZC4 1-300)
# T5 sequence: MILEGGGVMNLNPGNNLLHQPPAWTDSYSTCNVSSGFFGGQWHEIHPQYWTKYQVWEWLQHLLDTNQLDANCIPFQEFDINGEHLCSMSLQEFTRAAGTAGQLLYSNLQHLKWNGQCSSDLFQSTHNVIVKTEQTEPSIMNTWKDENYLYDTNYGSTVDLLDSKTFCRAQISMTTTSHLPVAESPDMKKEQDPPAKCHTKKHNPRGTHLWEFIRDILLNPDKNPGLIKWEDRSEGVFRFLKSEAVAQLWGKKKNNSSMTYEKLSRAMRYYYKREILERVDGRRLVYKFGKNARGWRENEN
# Procedure, shortened: as §1
# [7] = target: SPI1 (Homo sapiens, UniProt P17947 1-270)
# Procedure, shortened: as §1
# [8] = target: SPIB (Homo sapiens, UniProt Q01892 1-262)
# SPIB, sequence (Q01892 whole entry): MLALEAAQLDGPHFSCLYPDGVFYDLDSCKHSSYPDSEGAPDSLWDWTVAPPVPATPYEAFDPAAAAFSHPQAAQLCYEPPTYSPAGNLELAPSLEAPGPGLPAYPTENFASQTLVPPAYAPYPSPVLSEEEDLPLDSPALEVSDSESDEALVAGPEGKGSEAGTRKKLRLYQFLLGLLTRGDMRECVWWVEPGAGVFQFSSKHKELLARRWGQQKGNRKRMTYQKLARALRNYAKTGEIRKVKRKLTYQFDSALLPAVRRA
# Procedure, shortened: as §1
# [9] = target: T6, ELK3 (Homo sapiens, UniProt P41970 1-407)
# T6 sequence: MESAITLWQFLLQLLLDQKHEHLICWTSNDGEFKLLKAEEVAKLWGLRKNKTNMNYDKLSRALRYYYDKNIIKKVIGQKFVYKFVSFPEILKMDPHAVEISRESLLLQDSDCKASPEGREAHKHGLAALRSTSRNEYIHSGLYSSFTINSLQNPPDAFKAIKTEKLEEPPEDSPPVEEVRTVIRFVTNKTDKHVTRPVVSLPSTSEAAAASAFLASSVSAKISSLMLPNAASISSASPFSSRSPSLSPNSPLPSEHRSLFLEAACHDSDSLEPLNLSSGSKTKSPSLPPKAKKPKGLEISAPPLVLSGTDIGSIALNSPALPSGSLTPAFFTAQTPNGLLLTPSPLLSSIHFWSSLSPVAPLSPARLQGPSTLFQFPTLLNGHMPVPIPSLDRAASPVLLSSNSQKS
# Procedure, shortened: as §1
sequence,measurement,setting,value
GCTTAC,binding signal,[1],"1.19 fold enrichment (6-mer frequency, TF over GST control)"
same,binding signal,[2],"1.12 fold enrichment (6-mer frequency, TF over GST control)"
same,binding signal,[3],"1.05 fold enrichment (6-mer frequency, TF over GST control)"
same,binding signal,[4],"1.19 fold enrichment (6-mer frequency, TF over GST control)"
same,binding signal,[5],"1.15 fold enrichment (6-mer frequency, TF over GST control)"
same,binding signal,[6],"1.16 fold enrichment (6-mer frequency, TF over GST control)"
same,binding signal,[7],"1.12 fold enrichment (6-mer frequency, TF over GST control)"
same,binding signal,[8],"1.12 fold enrichment (6-mer frequency, TF over GST control)"
same,binding signal,[9],"1.23 fold enrichment (6-mer frequency, TF over GST control)"
